Test results: PubChem BioAssay (NCI)
About 79,000 compounds went through this panel and 15% of them were active in at least one assay; those are over-represented in the sample as a whole. Calls of active or inactive are those of the source. Cut-off read from the data, not from the text of the source: active = growth inhibition above about 70%; inactive = the rest.

Columns and labels:
[1] = NCI Yeast Anticancer Drug Screen. Data for the rad52 strain (AID 147);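 note: 0% = growth of vehicle-treated control cultures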; settings: S. cerevisiae rad52 mutant growth inhibition, hits give high values
Procedure, shortened: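 Yeast strain carrying a DNA damage repair alteration was exposed to test compounds. Growth inhibition was measured relative to vehicle-treated controls.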

[2] = NCI Yeast Anticancer Drug Screen. Data for the wt1 strain (AID 149);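 note: 0% = growth of vehicle-treated wt1 cultures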; settings: S. cerevisiae wt1 strain (SPY 50644) growth inhibition, hits give high values
Procedure, shortened: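 Measured: growth of wt1 yeast under compound versus vehicle treatment, reported as inhibition.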

[3] = NCI Yeast Anticancer Drug Screen. Data for the rad50EPP+ strain (AID 151);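 note: 0% = growth of vehicle-treated control cultures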; settings: S. cerevisiae rad50 mutant strain, hits give high values
Procedure, shortened: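 Yeast strain carrying rad50 alteration (rad50EPP+) exposed to compounds; growth inhibition measured relative to vehicle-treated controls.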

[4] = NCI Yeast Anticancer Drug Screen. Data for the mgt1 strain (AID 153); settings: S. cerevisiae mgt1 mutant growth inhibition, hits give high values
Procedure, shortened: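 Yeast mgt1 strain (DNA repair/cell-cycle alteration panel) exposed to compounds; growth inhibition measured relative to vehicle-treated controls.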

[5] = NCI Yeast Anticancer Drug Screen. Data for the rad50 strain (AID 155);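 note: 0% = growth of vehicle-only cultures of the same strain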; settings: S. cerevisiae rad50 strain growth inhibition, hits give high values
Procedure, shortened: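 Growth of the mutant yeast was measured after compound exposure and referenced to vehicle-treated cultures.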

[6] = NCI Yeast Anticancer Drug Screen. Data for the mec2-1 strain (AID 157); settings: S. cerevisiae mec2-1 strain, hits give high values
Procedure, shortened: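 mec2-1 yeast strain, carrying an alteration in DNA damage repair or cell cycle control, was exposed to compounds; growth inhibition was measured relative to vehicle-treated controls.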

[7] = NCI Yeast Anticancer Drug Screen. Data for the rad14 strain (AID 159);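 note: 0% = growth of vehicle-treated control cultures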; settings: S. cerevisiae rad14 strain growth inhibition, hits give high values
Procedure, shortened: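 Here, inhibition of yeast growth was measured after compound exposure, using a strain with a genetic defect in DNA damage repair and vehicle-treated cultures as the reference.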

[8] = NCI Yeast Anticancer Drug Screen. Data for the sgs1 mgt1 strain (AID 161);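 note: 0% = growth of cultures given vehicle only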; settings: S. cerevisiae sgs1 mgt1 strain, hits give high values
Procedure, shortened: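 This yeast growth screen uses a strain with defined DNA-repair lesions; compound-treated growth is compared with vehicle-treated growth.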

[9] = NCI Yeast Anticancer Drug Screen. Data for the CLN2oe strain (AID 163);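 note: 0% = growth of vehicle-only control cultures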; settings: S. cerevisiae CLN2oe strain, hits give high values
Procedure, shortened: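 Yeast cells carrying a defined cell-cycle control alteration were exposed to test compounds. Growth inhibition was scored against vehicle-treated control cultures.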

[10] = NCI Yeast Anticancer Drug Screen. Data for the cln2 rad14 strain (AID 165);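 note: 0% = growth equal to vehicle treated cultures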; settings: S. cerevisiae cln2 rad14 strain, hits give high values
Procedure, shortened: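 Yeast carrying cln2 and rad14 alterations (cell cycle control and DNA damage repair) were exposed to compounds. Growth inhibition was measured against vehicle-treated controls.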

[11] = NCI Yeast Anticancer Drug Screen. Data for the bub3 strain (AID 167); settings: S. cerevisiae bub3 mutant strain, hits give high values
Procedure, shortened: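 Whole-cell yeast assay. The mutant strain was incubated with compounds, and growth inhibition was determined by comparison with vehicle-treated cells.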

[12] = NCI Yeast Anticancer Drug Screen. Data for the wt2 strain (AID 169);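 note: 0% = growth of vehicle-treated yeast cultures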; settings: S. cerevisiae wt2 strain growth inhibition, hits give high values
Procedure, shortened: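 Yeast cells were exposed to test compounds, and growth inhibition was measured relative to vehicle-treated controls.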

[13] = NCI Yeast Anticancer Drug Screen. Data for the mlh1 strain (AID 171);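 note: 0% = growth of vehicle-treated control cultures of the same strain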; settings: S. cerevisiae mlh1 strain growth inhibition, hits give high values
Procedure, shortened: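 Yeast carrying a defined genetic alteration in DNA damage repair or cell cycle control were exposed to test compounds. Growth inhibition was measured relative to vehicle-treated controls.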

[14] = NCI Yeast Anticancer Drug Screen. Data for the sgs1 strain (AID 173);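 note: 0% = growth of vehicle-only control cultures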; settings: S. cerevisiae sgs1 mutant, hits give high values
Procedure, shortened: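 Yeast mutant strains carrying defined defects in DNA damage repair or cell cycle control were exposed to test compounds. Growth inhibition was scored against vehicle-treated controls.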

[15] = NCI Yeast Anticancer Drug Screen. Data for the mlh1 rad18 strain (AID 175); settings: S. cerevisiae mlh1 rad18 strain growth inhibition, hits give high values
Procedure, shortened: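 Growth inhibition of the yeast strain was measured after compound exposure and expressed relative to vehicle-treated controls. The strain carries defined defects in DNA damage repair.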

[16] = NCI Yeast Anticancer Drug Screen. Data for the rad18 strain (AID 177); settings: S. cerevisiae rad18 mutant growth inhibition, hits give high values
Procedure, shortened: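 Yeast carrying a defined DNA damage repair alteration were exposed to compounds. Growth inhibition was expressed relative to vehicle-treated controls.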

[17] = at 5.0 µM (retest, dose inferred, filed as 0.5)
[18] = at 50.0 µM (retest, dose inferred, filed as 5.0)

Measured: growth inhibition

COc1cc2c3c(cccc3c1)C(=O)N(CCN(C)C)C2=O
active: [1]; at 100.0 µM 87% | [3]; at 100.0 µM 78% | [5]; [18] 77% | [5]; at 50.0 µM 71.6% | [5]; at 100.0 µM 88%
inactive: [1]; at 1.2 µM -43% | [1]; at 3.7 µM -14% | [1]; at 11.0 µM 20% | [1]; at 33.0 µM 55% | [2]; at 1.2 µM -6% | [2]; at 3.7 µM -11% | [2]; at 11.0 µM -10% | [2]; at 33.0 µM -1% | [2]; at 100.0 µM 2% | [3]; at 1.2 µM -23% | [3]; at 3.7 µM 1% | [3]; at 11.0 µM 8% | [3]; at 33.0 µM 34% | [4]; at 1.2 µM -24% | [4]; at 3.7 µM -22% | [4]; at 11.0 µM -32% | [4]; at 33.0 µM -23% | [4]; at 100.0 µM -7% | [5]; at 1.2 µM 10% | [5]; at 3.7 µM 0% | [5]; [17] 23% | [5]; at 11.0 µM 29% | [5]; at 33.0 µM 61% | [6]; at 1.2 µM -17% | [6]; at 3.7 µM -11% | [6]; [17] 8% | [6]; at 11.0 µM -23% | [6]; at 33.0 µM -19% | [6]; [18] 11% | [6]; at 50.0 µM -5.45% | [6]; at 100.0 µM 9% | [7]; at 1.2 µM -33% | [7]; at 3.7 µM -18% | [7]; at 11.0 µM -24% | [7]; at 33.0 µM -3% | [7]; at 100.0 µM -14% | [8]; [17] 13% | [8]; [18] 23% | [8]; at 50.0 µM -13.1% | [9]; at 1.2 µM -5% | [9]; at 3.7 µM 13% | [9]; at 11.0 µM 25% | [9]; at 33.0 µM 34% | [9]; at 100.0 µM 21% | [10]; [17] 0% | [10]; [18] 3% | [10]; at 50.0 µM -5.5% | [11]; at 1.2 µM -13% | [11]; at 3.7 µM -12% | [11]; [17] 21% | [11]; at 11.0 µM -9% | [11]; at 33.0 µM -10% | [11]; [18] 21% | [11]; at 50.0 µM -34% | [11]; at 100.0 µM -4% | [12]; at 1.2 µM -2% | [12]; at 3.7 µM 1% | [12]; at 11.0 µM -23% | [12]; at 33.0 µM -12% | [12]; at 100.0 µM 5% | [13]; at 1.2 µM -39% | [13]; at 3.7 µM 3% | [13]; at 11.0 µM -19% | [13]; at 33.0 µM -9% | [13]; at 100.0 µM 0% | [14]; at 1.2 µM -21% | [14]; at 3.7 µM -14% | [14]; at 11.0 µM -22% | [14]; at 33.0 µM -15% | [14]; at 100.0 µM -11% | [15]; [17] 42% | [15]; [18] 55% | [15]; at 50.0 µM -50.4% | [16]; at 1.2 µM -34% | [16]; at 3.7 µM -18% | [16]; at 11.0 µM -23% | [16]; at 33.0 µM -15% | [16]; at 100.0 µM -27%
